From PubChem BioAssay (Tox21)
Values without a mark were called inactive. Inconclusive results are not listed. Where a call stands in place of a potency, no number is given. Calls of active or inactive are those of the source. Unless noted, calls come from the whole dose curve; as a rule, active = well fitted curve in the direction sought with a large enough effect in the repeat runs; inconclusive = weak or mixed curves; inactive = no such curve, though single readings can be large; an effect the other way counts as inactive or inconclusive.

Columns and labels:
[1] = qHTS assay to identify small molecule agonists of the sonic hedgehog signaling (Shh) pathway (AID 1259368; calls by dose curve;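 note: NIH/3T3-derived 3T3Gli1-Luc cells carrying a stable Gli1-driven firefly luciferase reporter; series mostly up to about 92 µM; nearly all actives have a fitted effect of over 15% in size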)
In short: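 3T3Gli1-Luc (NIH/3T3 clone, stable Gli1-Luc); 4 hr pre-incubation, then cpd in DMSO 24 hr, 37 C/5% CO2; luciferase reagent 30 min RT; luminescence.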

[2] = qHTS assay to identify small molecule antagonists of the sonic hedgehog signaling (Shh) pathway (AID 1259369; calls by dose curve; note: nearly all actives have a fitted effect of over 45% in size; note: potency is the fitted concentration of half-maximal effect)
In short: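 3T3Gli1-Luc, conditioned-medium-stimulated, 24hr cpd, 37C/5% CO2; Gli1-driven firefly Luc luminescence after 30min RT with luciferase reagent. Cells plated 4hr before cpd.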

[3] = biological target: Estrogen receptor beta (Homo sapiens) (UniProt Q92731); experiment: qHTS assay to identify small molecule antagonists of the estrogen receptor beta (ER-beta) signaling pathway (AID 1259378; active = well fitted inhibition curve with a large enough effect in the signal ratio in the repeat runs, not every such curve was filed as active; the % refers to the signal ratio)
Chain of Estrogen receptor beta (Homo sapiens) (Q92731 whole entry, looked up): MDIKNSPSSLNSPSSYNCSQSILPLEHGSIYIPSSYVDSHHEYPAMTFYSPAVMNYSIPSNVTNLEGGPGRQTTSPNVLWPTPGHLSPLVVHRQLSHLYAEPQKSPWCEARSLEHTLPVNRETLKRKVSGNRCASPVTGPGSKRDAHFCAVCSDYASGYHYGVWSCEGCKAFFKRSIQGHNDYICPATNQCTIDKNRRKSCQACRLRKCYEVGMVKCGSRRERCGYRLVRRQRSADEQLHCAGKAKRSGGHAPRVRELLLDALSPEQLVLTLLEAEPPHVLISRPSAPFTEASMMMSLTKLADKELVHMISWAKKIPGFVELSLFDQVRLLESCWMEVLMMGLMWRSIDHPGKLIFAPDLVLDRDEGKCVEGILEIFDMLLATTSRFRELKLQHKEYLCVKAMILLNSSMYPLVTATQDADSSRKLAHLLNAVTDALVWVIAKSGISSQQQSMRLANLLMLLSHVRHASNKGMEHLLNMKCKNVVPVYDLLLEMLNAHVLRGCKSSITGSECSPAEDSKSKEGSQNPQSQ
In short: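 Antagonist mode: compounds added to beta-lactamase reporter HEK293T ER-beta-UAS cells stimulated with E2 (1nM final), 16 hr at 37C. LiveBLAzer B/G FRET substrate, 2 hours room temperature, fluorescence read-out.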

[4] = qHTS assay to identify small molecule agonists of the androgen receptor (AR) signaling pathway in the presence of an antagonist - cell viability counter screen (AID 1259379);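 note: MDA-kb2 human breast cancer cells carrying an MMTV luciferase reporter; series mostly up to about 92 µM; nearly all actives have a fitted effect of over 25% in size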
In short: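 Cells: MDA-kb2 (MMTV-luc, AR and GR elements), 3,000/well, 5 hr settle. Added: nilutamide 3.0uM final, then compounds (15 conc.). Incubation: 16 hr, 37C, no CO2. Read-out: CellTiter-Fluor, 1 hr, fluorescence.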

[5] = qHTS assay to identify small molecule agonists of the estrogen receptor beta (ER-beta) signaling pathway - cell viability counter screen (AID 1259380); note: nearly all actives have a fitted effect of over 30% in size; note: potency is the fitted concentration of half-maximal effect
In short: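 HEK293T ER-beta-UAS-bla; 2% CS-FBS; 6 hr pre-plate, 16 hr cpd at 37C/5% CO2; LiveBLAzer read first, then CellTiter-Glo 30 min RT, luminescence.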

[6] = qHTS assay to identify small molecule antagonists of the estrogen receptor beta (ER-beta) signaling pathway - cell viability counter screen (AID 1259382);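 note: HEK293T cells carrying ER-beta-UAS-bla reporter stimulated with estradiol; series mostly up to about 92 µM; nearly all actives have a fitted effect of over 55% in size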
In short: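 Cells: ER-beta-UAS-bla HEK293T, 2,000/well, 2% CS-FBS, 6 hr settle. Cpd + E2 (1nM final), 16 hr, 37C/5% CO2. Bla FRET substrate 2 hr RT, then CellTiter-Glo 30 min RT, luminescence.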

[7] = biological target: Estrogen receptor (Homo sapiens) (UniProt P03372); experiment: qHTS assay to identify small molecule agonists of the estrogen receptor alpha (ER-alpha) signaling pathway in the presence of an antagonist (AID 1259383; calls by dose curve; note: top concentration of the series differs between compounds; nearly all actives have a fitted effect of over 15% in size)
Chain of Estrogen receptor (Homo sapiens) (P03372 whole entry, looked up): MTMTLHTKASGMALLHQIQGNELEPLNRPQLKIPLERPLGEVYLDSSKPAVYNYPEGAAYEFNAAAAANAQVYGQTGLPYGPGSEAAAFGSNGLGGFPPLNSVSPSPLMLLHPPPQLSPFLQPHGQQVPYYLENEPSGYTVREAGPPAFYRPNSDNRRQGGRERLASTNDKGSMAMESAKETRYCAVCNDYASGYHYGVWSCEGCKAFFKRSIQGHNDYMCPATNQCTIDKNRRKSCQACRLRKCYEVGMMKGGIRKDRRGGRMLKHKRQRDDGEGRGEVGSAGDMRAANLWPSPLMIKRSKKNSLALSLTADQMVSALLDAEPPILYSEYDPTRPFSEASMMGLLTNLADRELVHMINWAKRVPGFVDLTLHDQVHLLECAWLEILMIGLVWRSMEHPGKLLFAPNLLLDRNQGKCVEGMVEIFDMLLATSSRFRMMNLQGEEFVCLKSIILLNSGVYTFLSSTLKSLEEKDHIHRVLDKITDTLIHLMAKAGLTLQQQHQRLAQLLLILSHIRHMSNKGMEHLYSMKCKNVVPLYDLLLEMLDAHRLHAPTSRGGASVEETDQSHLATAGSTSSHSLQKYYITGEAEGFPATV
In short: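 VM7Luc4E2, endog. ER-alpha + 4×ERE-luc; charcoal-stripped FBS, phenol red-free, 5 d; 24hr plating; +10.0nM ICI-182,780 (final); cpds 15 conc, 22hr, 37C/5% CO2; ONE-Glo luminescence.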

[8] = qHTS assay to identify small molecule agonists of the estrogen receptor alpha (ER-alpha) signaling pathway in the presence of an antagonist - cell viability counter screen (AID 1259386);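 note: series mostly up to about 92 µM; cells exposed to compounds for 22 h at 37 °C before the viability read; nearly all actives have a fitted effect of over 30% in size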
In short: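 VM7Luc4E2, stripped-serum pre-culture 5 d; 24hr plating; +ICI-182,780 10.0nM final; cpds 15 conc, 22hr, 37C/5% CO2; CellTiter-Fluor added at 21hr, fluorescence 1hr later.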

[9] = biological target: Progesterone receptor (Homo sapiens) (UniProt P06401); experiment: qHTS assay to identify small molecule agonists of the progesterone receptor (PR) signaling pathway (AID 1346784; calls by dose curve; note: nearly all actives have a fitted effect of over 30% in size)
Chain of Progesterone receptor (Homo sapiens) (P06401 whole entry, looked up): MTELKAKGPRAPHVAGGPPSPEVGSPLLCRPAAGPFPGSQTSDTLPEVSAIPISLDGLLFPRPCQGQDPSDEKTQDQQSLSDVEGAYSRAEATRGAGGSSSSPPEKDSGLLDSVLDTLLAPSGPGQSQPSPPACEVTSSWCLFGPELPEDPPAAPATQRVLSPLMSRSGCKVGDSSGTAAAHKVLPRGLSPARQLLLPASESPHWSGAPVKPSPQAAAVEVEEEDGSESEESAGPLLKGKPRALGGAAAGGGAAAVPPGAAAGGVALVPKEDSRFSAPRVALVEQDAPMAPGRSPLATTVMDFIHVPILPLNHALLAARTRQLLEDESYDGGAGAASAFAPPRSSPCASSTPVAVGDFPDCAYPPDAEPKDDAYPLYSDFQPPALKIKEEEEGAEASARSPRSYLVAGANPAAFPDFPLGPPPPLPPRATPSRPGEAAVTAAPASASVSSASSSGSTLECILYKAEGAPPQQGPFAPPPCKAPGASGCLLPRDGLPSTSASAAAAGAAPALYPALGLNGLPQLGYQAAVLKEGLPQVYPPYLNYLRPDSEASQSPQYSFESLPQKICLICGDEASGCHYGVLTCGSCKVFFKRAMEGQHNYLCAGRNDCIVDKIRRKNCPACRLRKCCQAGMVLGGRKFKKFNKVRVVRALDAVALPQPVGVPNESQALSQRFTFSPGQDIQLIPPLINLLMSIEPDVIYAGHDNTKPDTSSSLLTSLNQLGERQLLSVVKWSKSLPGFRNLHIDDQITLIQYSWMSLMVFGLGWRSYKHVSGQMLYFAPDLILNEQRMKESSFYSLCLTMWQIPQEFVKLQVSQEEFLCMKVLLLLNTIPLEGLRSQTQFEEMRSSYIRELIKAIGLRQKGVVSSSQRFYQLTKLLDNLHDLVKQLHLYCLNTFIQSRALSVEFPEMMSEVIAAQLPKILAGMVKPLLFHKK
In short: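 PR-UAS-bla HEK 293T cells (beta-lactamase reporter under UAS) in 2% charcoal-stripped FBS, dosed with 23 nL compound after 6 hr, incubated 16hr at 37C. LiveBLAzer B/G FRET substrate added, fluorescence read after 2 hours.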

[10] = biological target: Progesterone receptor (Homo sapiens) (UniProt P06401); experiment: qHTS assay to identify small molecule antagonists of the progesterone receptor (PR) signaling pathway (AID 1346795; active = well fitted inhibition curve with a large enough effect in the signal ratio in the repeat runs, not every such curve was filed as active; the % refers to the signal ratio)
In short: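 PR-UAS-bla HEK293T cells with beta-lactamase reporter under UAS control, in 2% charcoal-stripped FBS, treated with compounds plus 1 nM promegestone (R5020, final) for 16 hr at 37C. Read-out: FRET beta-lactamase substrate fluorescence after 2 hr at room temperature.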

[11] = qHTS assay to identify small molecule agonists of the progesterone receptor (PR) signaling pathway - cell viability counter screen (AID 1346799; calls by dose curve; note: nearly all actives have a fitted effect of over 45% in size; note: potency is the fitted concentration of half-maximal effect)
In short: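 Counter screen in the PR-UAS-bla HEK293T wells (2% charcoal-stripped FBS, 16 h compound exposure at 37 C) after the bla read. CellTiter-Glo added, 30 min at room temperature, luminescence read as cell viability.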

[12] = qHTS assay to identify small molecule antagonists of the TGF-beta/Smad signaling pathway - cell viability counter screen (AID 1346824); note: nearly all actives have a fitted effect of over 50% in size
In short: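 Cytotoxicity counter-screen run in the same wells as the beta-lactamase Smad reporter read: CellTiter-Glo luminescence after 30 min at room temperature. HEK 293T SBE-bla cells had 5 hr compound exposure at 37 C with TGF-beta1 (0.25 ng/mL stock).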

[13] = qHTS assay to identify small molecule agonists of the TGF-beta/Smad signaling pathway - cell viability counter screen (AID 1346829); note: top concentration of the series differs between compounds; nearly all actives have a fitted effect of over 45% in size
In short: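 Luminescence from CellTiter-Glo, read after a 30 min room-temperature incubation, gives cell viability of SBE-bla HEK 293T cells treated 5 hr with compounds at 37 C.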

[14] = qHTS assay to identify small molecule agonists of the TGF-beta/Smad signaling pathway (AID 1346859; active = well fitted activation curve with a large enough effect in the signal ratio in the repeat runs, not every such curve was filed as active; the % refers to the signal ratio; note: series mostly up to about 77 µM)
In short: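 SBE-bla HEK293T cells plated overnight, then compound exposure for 5 h at 37 C. Beta-lactamase reporter read with LiveBLAzer B/G FRET substrate after 2 h at room temperature, fluorescence at 405 nm excitation, 460/530 nm emission.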

[15] = qHTS assay to identify small molecule agonists or antagonists of the thyroid stimulating hormone receptor (TSHR) signaling pathway - wild type cell line counter screen (AID 1259384; calls by dose curve)
In short: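 Counter screen in untransfected Hek293: compounds (15-point titration, triplicate) plus phosphodiesterase inhibitor Ro20-1724 added after 18 h plating; 30 min RT. Intracellular cAMP via competitive d2/cryptate immunoassay, 1 h incubation.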

[16] = biological target: Thyrotropin receptor (Homo sapiens) (UniProt P16473); experiment: qHTS assay to identify small molecule antagonists of the thyroid stimulating hormone receptor (TSHR) signaling pathway (AID 1259385; calls by dose curve; note: nearly all actives have a fitted effect of over 20% in size)
Chain of Thyrotropin receptor (Homo sapiens) (P16473 whole entry, looked up): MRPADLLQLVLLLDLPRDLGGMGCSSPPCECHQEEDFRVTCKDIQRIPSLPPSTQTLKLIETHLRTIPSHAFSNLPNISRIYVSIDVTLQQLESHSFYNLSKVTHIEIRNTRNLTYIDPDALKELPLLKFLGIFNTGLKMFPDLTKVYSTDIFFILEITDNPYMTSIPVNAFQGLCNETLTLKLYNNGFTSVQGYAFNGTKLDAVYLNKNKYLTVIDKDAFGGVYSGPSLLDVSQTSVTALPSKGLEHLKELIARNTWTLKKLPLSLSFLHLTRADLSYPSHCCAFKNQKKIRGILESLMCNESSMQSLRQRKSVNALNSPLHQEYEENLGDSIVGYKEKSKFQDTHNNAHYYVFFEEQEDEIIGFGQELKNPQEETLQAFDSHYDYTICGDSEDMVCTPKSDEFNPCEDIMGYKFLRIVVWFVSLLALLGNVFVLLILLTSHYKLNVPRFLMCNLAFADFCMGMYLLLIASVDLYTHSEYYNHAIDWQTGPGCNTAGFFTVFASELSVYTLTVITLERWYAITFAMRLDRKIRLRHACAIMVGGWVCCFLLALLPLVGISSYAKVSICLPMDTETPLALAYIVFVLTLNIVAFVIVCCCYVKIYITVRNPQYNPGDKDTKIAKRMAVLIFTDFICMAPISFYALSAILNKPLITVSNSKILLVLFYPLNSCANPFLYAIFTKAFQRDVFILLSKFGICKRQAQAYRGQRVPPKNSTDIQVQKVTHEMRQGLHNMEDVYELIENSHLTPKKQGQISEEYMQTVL
In short: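 Antagonist mode: compound-treated TSHR-expressing HEK293 cells were stimulated with 1.5 ng/mL TSH (final) in presence of Ro20-1724 for 30 min at RT. HTRF cAMP detection after 1 h; each compound tested at 15 concentrations, triplicate.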

[17] = qHTS assay to identify small molecule antagonists of the progesterone receptor (PR) signaling pathway - cell viability counter screen (AID 1346798); note: series mostly up to about 92 µM; nearly all actives have a fitted effect of over 50% in size
In short: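 PR-UAS-bla HEK293T cells, 3,000/well in 2% charcoal-stripped FBS medium, dosed with compounds plus R5020 agonist and incubated 16 h at 37C. Viability then measured in the same wells by CellTiter-Glo luminescence after 30 min at RT.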

[18] = biological target: Thyrotropin-releasing hormone receptor (Homo sapiens) (UniProt P34981); experiment: qHTS assay to identify small molecule antagonists of the thyrotropin-releasing hormone receptor (TRHR) signaling pathway (AID 1346877; active = well fitted inhibition curve with a large enough effect in the repeat runs, not every such curve was filed as active; note: series mostly up to about 51 µM)
Chain of Thyrotropin-releasing hormone receptor (Homo sapiens) (P34981 whole entry, looked up): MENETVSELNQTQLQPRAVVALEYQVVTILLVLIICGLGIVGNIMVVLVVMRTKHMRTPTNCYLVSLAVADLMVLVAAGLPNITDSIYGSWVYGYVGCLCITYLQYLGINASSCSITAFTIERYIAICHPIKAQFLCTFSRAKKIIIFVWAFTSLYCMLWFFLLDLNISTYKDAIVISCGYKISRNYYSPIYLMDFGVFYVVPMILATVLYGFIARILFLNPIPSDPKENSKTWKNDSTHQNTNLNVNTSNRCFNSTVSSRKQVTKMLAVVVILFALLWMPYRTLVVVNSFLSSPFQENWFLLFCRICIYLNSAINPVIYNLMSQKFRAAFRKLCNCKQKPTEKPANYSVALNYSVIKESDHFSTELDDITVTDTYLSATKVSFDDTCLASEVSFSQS
In short: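 Intracellular calcium fluorescence, read kinetically every second over 3 min, reports TRH-evoked signalling in HEK293 cells carrying TRHR. Test compounds were added 5 min ahead of a 1 nM TRH challenge.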

[19] = biological target: Androgen receptor (Homo sapiens) (UniProt P10275); experiment: qHTS assay to identify small molecule agonists of the androgen receptor (AR) signaling pathway in the presence of an antagonist (AID 1259381; calls by dose curve; note: nearly all actives have a fitted effect of over 15% in size)
Chain of Androgen receptor (Homo sapiens) (P10275 whole entry, looked up): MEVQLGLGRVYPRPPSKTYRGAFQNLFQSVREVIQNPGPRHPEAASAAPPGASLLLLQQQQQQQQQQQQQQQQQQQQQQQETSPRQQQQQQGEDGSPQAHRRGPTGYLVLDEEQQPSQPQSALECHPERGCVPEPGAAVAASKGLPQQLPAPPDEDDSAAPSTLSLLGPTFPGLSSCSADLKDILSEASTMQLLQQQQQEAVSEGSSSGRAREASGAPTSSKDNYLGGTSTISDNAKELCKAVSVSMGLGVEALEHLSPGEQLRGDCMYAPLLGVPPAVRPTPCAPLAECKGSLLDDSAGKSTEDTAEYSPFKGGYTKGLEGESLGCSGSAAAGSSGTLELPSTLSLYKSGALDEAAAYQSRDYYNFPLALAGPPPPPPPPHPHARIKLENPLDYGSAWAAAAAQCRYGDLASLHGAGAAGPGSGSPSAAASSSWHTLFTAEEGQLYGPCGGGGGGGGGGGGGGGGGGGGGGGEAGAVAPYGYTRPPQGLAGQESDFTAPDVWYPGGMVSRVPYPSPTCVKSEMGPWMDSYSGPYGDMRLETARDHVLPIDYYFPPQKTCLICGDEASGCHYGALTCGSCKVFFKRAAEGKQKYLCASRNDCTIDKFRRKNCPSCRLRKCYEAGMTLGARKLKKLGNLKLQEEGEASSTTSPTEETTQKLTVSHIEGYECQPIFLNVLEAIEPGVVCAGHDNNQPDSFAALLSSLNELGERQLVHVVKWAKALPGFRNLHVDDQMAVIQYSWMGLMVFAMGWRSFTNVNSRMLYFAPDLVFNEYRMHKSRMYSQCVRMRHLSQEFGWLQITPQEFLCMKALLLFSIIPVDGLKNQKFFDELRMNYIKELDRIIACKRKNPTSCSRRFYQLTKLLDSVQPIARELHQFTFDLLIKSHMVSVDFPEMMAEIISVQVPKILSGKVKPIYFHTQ
In short: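 MDA-kb2 cells, 3,000/well, rested 5hr at 37C/0% CO2 → nilutamide 3.0uM final or buffer → compounds, 15 conc. → 16hr at 37C → ONE-Glo, 30min RT → luminescence.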

Row | Structure (SMILES) | Potency [1] | Potency [2] | Potency [3] | Potency [4] | Potency [5] | outcome [6] | Potency [7] | Potency [8] | Potency [9] | Potency [10] | Potency [11] | outcome [12] | outcome [13] | outcome [14] | outcome [15] | Potency [16] | Potency [17] | outcome [18] | Potency [19]
1 | O=C(O[C@@H](C(=O)O)[C@@H](OC(=O)c1ccccc1)C(=O)O)c1ccccc1 | inactive | inactive | inactive | inactive | inactive | inactive | inactive | inactive | inactive | inactive | inactive | inactive | inactive | inactive | – | – | – | – | –
2 | O=C(O)C(=O)Cc1c[nH]c2ccccc12 | inactive | inactive | – | inactive | inactive | – | inactive | inactive | inactive | inactive | inactive | inactive | inactive | inactive | inactive | inactive | inactive | inactive | –
3 | O=Cc1ccc(O)c(O)c1O | inactive | 26.6 µM (active) | – | – | inactive | – | – | – | inactive | – | inactive | inactive | – | inactive | inactive | inactive | inactive | – | inactive
4 | Cc1ccccc1C(=O)Nc1ccc(C(=O)N2CCCC(O)c3cc(Cl)ccc32)c(C)c1 (stereo unspecified) | inactive | inactive | – | inactive | 23.7 µM (active) | inactive | – | inactive | – | – | – | inactive | inactive | inactive | – | – | inactive | – | –
5 | CC/C=C\CCOC(=O)C(C)C | inactive | inactive | – | inactive | inactive | – | inactive | inactive | inactive | inactive | inactive | inactive | inactive | inactive | inactive | inactive | inactive | inactive | –
6 | CN(CCCN1c2ccccc2CCc2ccccc21)CC(=O)c1ccc(Cl)cc1 | inactive | 26.6 µM (active) | – | inactive | – | – | inactive | inactive | – | – | inactive | inactive | inactive | inactive | inactive | inactive | inactive | inactive | –
7 | O=C(O)[C@@H](O)[C@H](O)[C@H](O)[C@@H](O)C(=O)O | inactive | inactive | – | inactive | inactive | inactive | – | inactive | – | inactive | inactive | inactive | inactive | inactive | inactive | inactive | inactive | inactive | –
8 | COc1nc(C)nc(NC(=O)NS(=O)(=O)c2ccccc2OCCCl)n1 | inactive | inactive | – | inactive | – | – | inactive | inactive | – | inactive | inactive | inactive | inactive | inactive | – | – | inactive | inactive | –
9 | CC(C)C1=CC2=CC[C@@H]3[C@](C)(CCC[C@@]3(C)C(=O)O)[C@H]2CC1 | inactive | inactive | – | – | 30.6 µM (active) | – | inactive | inactive | inactive | – | inactive | inactive | inactive | inactive | – | – | inactive | inactive | –
10 | Cc1cc2c(s1)Nc1ccccc1N=C2N1CCN(C)CC1 | inactive | inactive | – | inactive | inactive | inactive | inactive | – | – | inactive | inactive | inactive | – | inactive | – | – | inactive | inactive | –
11 | NC/C=C/C(=O)O | inactive | inactive | – | inactive | inactive | inactive | – | inactive | – | inactive | inactive | inactive | inactive | inactive | inactive | inactive | inactive | – | –
12 | CC(C)=CCCC(C)CCOC=O (stereo unspecified) | inactive | 34.4 µM (active) | – | inactive | inactive | – | – | inactive | – | inactive | inactive | inactive | inactive | inactive | inactive | inactive | inactive | inactive | –
13 | CCCC1CCC(=O)O1 (stereo unspecified) | inactive | inactive | – | inactive | inactive | inactive | – | inactive | inactive | – | inactive | inactive | – | inactive | inactive | inactive | inactive | – | –
14 | O=C1CCCCC1C1CCCCC1 (stereo unspecified) | inactive | inactive | – | inactive | inactive | – | inactive | inactive | inactive | inactive | inactive | inactive | inactive | inactive | inactive | inactive | inactive | inactive | –
15 | CCCNC(C)(C)COC(=O)c1ccccc1 | inactive | inactive | – | – | inactive | inactive | inactive | inactive | inactive | inactive | inactive | inactive | inactive | inactive | inactive | inactive | inactive | inactive | –
16 | CCCCCCCCCCCCOCCOS(=O)(=O)O | inactive | inactive | – | – | 48.6 µM (active) | – | inactive | inactive | inactive | – | 27.3 µM (active) | inactive | – | inactive | inactive | – | inactive | – | –
17 | CC(=O)Nc1ccc(C)c(Cl)c1 | inactive | inactive | – | inactive | inactive | – | – | inactive | inactive | inactive | inactive | inactive | inactive | inactive | inactive | inactive | inactive | inactive | –
18 | CC(C)C[C@H](NC(=O)OCC1c2ccccc2-c2ccccc21)C(=O)O | inactive | inactive | – | inactive | 61.1 µM (active) | – | – | inactive | – | – | inactive | inactive | inactive | – | inactive | inactive | inactive | – | –
19 | C/C(=N\O)[C@@H](C)NCC(C)(C)CN[C@H](C)/C(C)=N/O | inactive | inactive | – | inactive | inactive | inactive | – | inactive | inactive | inactive | inactive | inactive | inactive | inactive | inactive | inactive | – | inactive | –
